# Screening data (PubChem)
# HCMV antiviral = human cytomegalovirus inhibition; HFF cells, HCMV-luciferase reporter, 72 h; stronger effect = lower value; activity change, negative = inhibition, % at 57.5 µM; 4.5% of 410,000 active; AID 1259415; in the data active = activity change below about -60%; inconclusive = no clear call, values can overlap the other calls; inactive = above about -39%
#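 After 16 h attachment at 37C, HFF cells received test compound and HCMV-luciferase (1 PFU/cell); reporter luminescence read 72 h later, data normalized against buffer-only and known inhibitor Salinomycin.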
# Cycloheximide cs = counter-screen hit for Shiga toxin inhibitors, cycloheximide; cell reporter, cycloheximide protein synthesis inhibition counterscreen; max response, %; 12% of 300,000 active; AID 2314; in the data active = max response mostly above about 13%, no sharp cut-off; inactive = mostly below about 14%; note: read at 38.3 µM for the half of the compounds with a filed dose
# Pf growth 96h = P. falciparum growth inhibition at 96 hour, primary screen for plastid delayed-death inhibitors; P. falciparum luciferase reporter growth, 96 h; Potency, µM (series often up to 28.7 µM), actives largely listed as inhibitors; 6.9% of 320,000 active; AID 504834
#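 Infected RBCs, 2% Hct / 0.05% parasitemia final; luciferase-reporter P. falciparum; cpd 96 h, 37 C, 5% CO2; luciferase detection reagent; luminescence.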
# Shiga inhibitor = blocks Shiga toxin action in Vero cells; Vero cells, Shiga toxin protein synthesis inhibition reporter; inhibition, % at 38.7 µM; 9.2% of 290,000 active; AID 2315; in the data active = inhibition mostly above about 28%, no sharp cut-off; inactive = mostly below about 43%
# Pf growth 48h = inhibits P. falciparum growth in the first generation, 48 h; P. falciparum luciferase growth in erythrocytes, 48 h; Potency, µM (highest dose often 28.7 µM), hits mostly inhibitors; 5.9% of 310,000 active
#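 Growth was read as firefly luciferase luminescence after a 48 h, 37 C, 5% CO2 exposure of compounds to reporter-bearing P. falciparum cultures (0.1% parasitemia, 2% hematocrit final) in Albumax-supplemented RPMI 1640.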
# Numbers stand for hits; - = inactive; ? = inconclusive; . = no result shown; + = active, no number; [ ] = remark or other dose. Most compounds without a hit are left out; they make up all but 20% or so of the library. Unless noted, calls come from the whole dose curve; as a rule, active = well fitted inhibition curve with a large enough effect; inconclusive = small, poorly fitted or top-dose-only effect, or another doubt; inactive = no such curve, though single readings can be large or run the other way.
SMILES,HCMV antiviral,Cycloheximide cs,Pf growth 96h,Shiga inhibitor,Pf growth 48h
COc1ccc(Cl)cc1NC(=O)CN(C)C(=O)c1ccc2c(c1)CC(c1ccccc1)OC2=O (stereo not given),-,.,?,.,?
CCC1(c2ccccc2)SC(=O)NC1=O (stereo not given),-,.,.,.,.
COc1cc(/C=C2/C(=O)NC(=O)N(c3ccc(C)cc3)C2=O)cc(OC)c1OC,-,27,-,67,-
Cc1cc(Cl)ccc1NS(=O)(=O)c1c(C(=O)N2CCCCCC2)c(C)n(C)c1C,-,.,.,.,.
C=C(CO)C1Cc2cc(C(C)=O)ccc2O1 (stereo not given),-,-,-,-,-
COc1cc(CN2CCNC(=O)C2CC(=O)NCc2csc(C(C)C)n2)cc(OC)c1 (stereo not given),-,-,-,-,-
COc1cc(CN2CCC(C(=O)NC(c3ccc(F)cc3)c3ncccc3C)CC2)cc(OC)c1 (stereo not given),-,.,.,.,.
COc1ccc(CN2C(=O)C(C)Nc3ncnc(N4CCN(c5ccccn5)CC4)c32)cc1 (stereo not given),-,.,.,.,.
COc1ccc(C2=NC(c3ccncc3)=Nc3ccc(OC)cc3N2)cc1,-,.,.,.,.
CCN(CC)c1ccc(NC(=O)c2c(OC)cccc2OC)c(C)c1,-,-,-,-,-
CCc1ccc(/C=C/C(=O)C2C(=O)c3ccccc3C2=O)cc1,-,-,0.93µM,-,0.93µM
Cc1ccc(C)c(NS(=O)(=O)c2ccc3c(c2)NC(=O)CCS3)c1,-,-,9.3µM,-,-
CCOc1cccc(C2NCc3ccccc3-n3cccc32)c1O (stereo not given),-,-,-,-,?
CCN(CC)S(=O)(=O)c1ccc(S(=O)(=O)N2CCCC(C(=O)NC3CC3)C2)cc1 (stereo not given),-83,-,?,-,-
Oc1ccccc1C1NCc2ccccc2-n2cccc21 (stereo not given),-,-,-,-,13.1µM
Cc1cc2nc(-c3ccc(SCC(=O)N4CCN(C(=O)c5ccco5)CC4)nc3)[nH]c2cc1C,-,20,-,26,?
COc1cc2ncnc(NCc3ccccc3F)c2cc1OC,-,-,?,-,.
COc1ccc(OCCCC(=O)Nc2cc(S(=O)(=O)N3CCCCC3)ccc2OC)cc1,-,.,9.3µM,.,12µM
Fc1ccc(-n2nnc(-c3ccccc3Br)n2)cc1,-,-,?,-,-
S=C(c1ccc(-c2ccc(Cl)cc2)o1)N1CCCCC1,-,39,-,95,-
COc1ccccc1/C=C(/C(=O)OCC(=O)Nc1ccc(N(C)C)cc1)c1ccccc1,-,-,?,-,-
Cc1cccc(N2CCN(Cc3nnc(-c4cccc(Br)c4)o3)CC2)c1C,-,.,.,.,.
O=C1CN(C(=O)Cc2ccc(F)cc2)C(c2ccccc2)c2cc(Cl)ccc2N1 (stereo not given),-,.,.,.,.
O=c1c2cn[nH]c2nc(SCc2ccccc2F)n1-c1ccc(Br)cc1,-71,-,-,-,?
O=C(/C=C/c1ccco1)NC1=NCCS1,-,61.1,?,42.7,-
SMILES,HCMV antiviral,Cycloheximide cs,Pf growth 96h,Shiga inhibitor,Pf growth 48h
NC(=O)c1ccc(N=Nc2c(O)c3ccccc3[nH]c2=O)cc1,.,-,1.5µM,-,2.6µM
COC(=O)c1c(C)nn(-c2ccccc2)c1N,-,-,-,-,-
CC1Nc2ncnc(N3CCN(c4ccccn4)CC3)c2N(Cc2ccccc2)C1=O (stereo not given),-,.,2.62µM,.,11.7µM
CC(=O)C(C(C)=O)c1c(Cl)c(O)c(O)c2c(C(=O)c3ccccc3)coc12,-107,-,2.6µM,-,.
Cc1cc2c(cc1C)CN(c1ccccc1)C2,-,48,?,66,-
CC(C)CN(CC(C)C)S(=O)(=O)N1CCC(C(=O)NC2CCCCCCC2)CC1,-,-,11.7µM,-,?
O=C(Cc1ccccc1)Nc1ccc(NC(=O)c2cccs2)cc1,?,-,-,-,-
S=C(NCCc1ccccc1)N/N=C/c1cccc(Cl)c1Cl,-,-,-,-,-
COc1ccccc1Nc1ncnc2scc(-c3ccc(F)cc3)c12,-83,.,.,.,.
COc1ccc(NC(=O)CS(=O)c2ccccc2Cl)cc1 (stereo not given),-,15,-,-,-
CCn1c2c(c(=N)c3ccccc31)CCC2,-77,-,?,-,?
CCOC(=O)C(=O)N(C)c1c(CC)nc2c(OCc3ccccc3OC)cccn12,-,.,.,.,.
COCCn1c(SCC(=O)Nc2sccc2C(N)=O)nnc1-c1ccncc1,-,-,?,-,-
O=c1c2ccccc2[nH]c(=S)n1-c1cccc(S(=O)(=O)N2CCCC2)c1,-76.7,-,?,-,-
CC1CCC(C(C)C)C(OC(=O)COC(=O)c2ccccc2N)C1 (stereo not given),-,-,?,-,?
Cc1cccc(OCCCC(=O)Nc2ccc(S(=O)(=O)Nc3nccs3)cc2)c1C,-,-,3.7µM,-,-
COC(=O)c1ccc(/C=C(\C#N)c2ccccn2)cc1,-,39,-,133,-
Cc1cccc(-c2nc(C#N)c(NCC3CCCO3)o2)c1 (stereo not given),-,44,-,89,-
CCCC(C)C1(CC)C(=O)NC(=O)NC1=O (stereo not given),.,.,-,.,-
O=C(Cc1cccs1)NNC(=S)NCc1ccc(Cl)cc1,-,-,-,-,-
Cc1cc(C[n+]2cc(Cl)ccc2N)c2ncccc2c1,-,-,?,-,13µM
Cc1ccc(S(=O)(=O)N(C)c2ccc(C(=O)NCC3CCCO3)cc2)cc1 (stereo not given),-102,-,-,-,-
CCCc1cc(=O)oc2cc(OCC(=O)N3CCc4ccccc43)ccc12,-,-,?,-,-
Cc1ccc(Cl)cc1NC(=O)Cn1c(=O)n(CCC(=O)N2CCc3ccccc3C2)c(=O)c2ccccc21,-,.,.,.,.
Cc1ccc(C(C)C)cc1OCC(=O)N1CCN(C(=O)c2ccco2)CC1,-,.,?,.,?
SMILES,HCMV antiviral,Cycloheximide cs,Pf growth 96h,Shiga inhibitor,Pf growth 48h
COc1ccc(NC(=O)CC(=O)Nc2ccc(OC)cc2)cc1,-,.,.,.,.
COC(=O)C(Cc1ccccc1)N1CCS(=O)(=O)CC1 (stereo not given),-69,-,-,-,-
COc1ccc(S(=O)(=O)N2CCCCC2)cc1NC(=O)c1ccco1,-,-,?,-,-
Cc1ccc(S(=O)(=O)N2[C@@H](c3ccccc3F)C(C(=O)O)=CC[C@H]2c2ccc3c(c2)OCO3)cc1,-,.,12µM,.,?
CC(=NNc1cc(C)c2ccccc2n1)c1ccccn1,-97.8,.,.,.,.
C/C=C(\C)CN1CCCC(N(C)CCc2ccc(OC)c(OC)c2)C1 (stereo not given),-,-,-,-,?
COc1ccc(/C=N/Nc2ncc(Br)cn2)c(OC)c1,-,46,-,51,-
COc1cc(/C=N/NS(=O)(=O)c2ccc3ccccc3c2)ccc1OCc1ccc(C(=O)O)cc1,-,63.1,-,118.8,-
CS(=O)(=O)N(CC(=O)N1CCCCCC1)Cc1ccc(Cl)cc1,-,-,.,-,-
Cc1ccccc1NS(=O)(=O)c1ccc2c(c1)NC(=O)CCS2,-,-,12µM,-,-
Cc1ccccc1CC1SC(N)=NC1=O (stereo not given),-,-,-,-,-
Cc1ccc(S(=O)(=O)NCCn2cnc([N+](=O)[O-])n2)cc1,-,-,-,-,-
Cc1ccc(N=Nc2c(N)[nH]n3c(=O)cc(-c4ccccc4)nc23)cc1,-81,-,?,-,?
COc1ccc2[nH]c(=O)c(C(c3nnnn3CC3CCCO3)N3CCCCC3)cc2c1 (stereo not given),-,-,-,-,-
